Experimental data: PubChem BioAssay AID720519 (National Center for Advancing Translational Sciences (NCATS), 2013)
Inconclusive results are not listed. Where a call stands in place of a potency, no number is given. Calls of active or inactive are those of the source. Calls follow the shape of the dose curve; as a rule, active = well fitted activation curve with a large enough effect; inconclusive = small, poorly fitted or top-dose-only effect; inactive = flat fitted curve, though single readings scatter.

Assay: qHTS for Inhibitors of Cell Surface uPA Generation: Confirmatory Assay for Cherry-picked Compounds
Conditions: cell surface uPA activity generation, qHTS confirmation; series mostly up to 115 µM
In short: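 RAW 264.7 cells at 4000/well, incubated overnight, then treated with compounds. After 24 h at 37 C, viability was read by ATPlite luminescence. An increase in signal indicates blocked uPA-dependent LF entry.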
Potency is read from the fitted curve at half-maximal effect.

Row | SMILES | Potency
1 | C#CCN1C=C(C(=O)OCC)C(C)NS1(=O)=O (centres undefined) | inactive
2 | O=C(NCCCn1cccn1)C1CCC(=O)N(Cc2ccccc2F)C1 (centres undefined) | inactive
3 | COC(=O)CSc1nc(N2CCOCC2)c2c(c1C#N)CCCC2 | inactive
4 | CC(C)c1ccc(SCc2noc(C(=O)NCC3CCCO3)c2C(=O)O)cc1 (centres undefined) | inactive
5 | O=C(NCc1ccc(F)cc1)c1cc(S(=O)(=O)N2CCCCC2)ccc1N1CCOCC1 | inactive
6 | CC1=C(C(=O)OCc2ccccc2)C(c2cccc([N+](=O)[O-])c2)NC(=O)N1 (centres undefined) | inactive
7 | COc1ccc(/C=N/NC(=O)COc2ccc3ccccc3c2)c(C(=O)O)c1OC | inactive
8 | CNC(=S)N1C2CCCC1CC(NC(=O)c1ccc(F)cc1)C2 (centres undefined) | inactive
9 | COCCN(C(=O)CSc1nnc(-c2ccncc2)n1C)c1c(N)n(CC(C)C)c(=O)[nH]c1=O | inactive
10 | CCOC(=O)c1c(NC(=S)NC)sc2c1CCCC2 | inactive
11 | CCOc1ccc(C2(C)CC(=O)N(C)C2=O)cc1 (centres undefined) | inactive
12 | Cc1ccc(Cl)cc1NC(=O)c1ccccc1OCC(=O)N1CCOCC1 | inactive
13 | COC(=O)C(CCSC)NC(=O)Cn1ncc2c(=O)oc3ccccc3c21 (centres undefined) | inactive
14 | CSCC[C@H](NC(=O)[C@H](Cc1ccccc1)n1c(=O)[nH]c2ccccc2c1=O)C(=O)N1CCC[C@@H]1C(=O)O | inactive
15 | S=C(Nc1ccccc1Oc1ccccc1)NC1CCCC1 | inactive
16 | CCOC(=O)C1=C(C)NC(C)=C(C(=O)OCC)C1C(=O)OCC(=O)NCCc1ccccc1 | 9.27 µM (active)
17 | COc1ccc(N(CN2C(=O)c3ccccc3C2=O)C(=O)C(C)C)cc1 | inactive
18 | Cc1noc(C)c1COc1ccc(C(=O)N2CCN(S(=O)(=O)c3ccc(Cl)cc3)CC2)cc1 | inactive
19 | CCOc1ccc(NS(=O)(=O)c2ccc(C(=O)N3CCC3)cc2)cc1 | inactive
20 | O=C(/C=C/c1ccc(O)c(O)c1)O[C@@H]1C[C@](O)(C(=O)O)C[C@@H](O)[C@H]1O | inactive

Row | SMILES | Potency
21 | C/C(=N\NC(=S)NC(C)C)c1ccc(Cl)s1 | inactive
22 | O=C(O)CNC(=S)N(Cc1ccccc1)Cc1cccnc1 | inactive
23 | CCOc1ccc(-c2n[nH]c(=S)n2Cc2ccccc2)cc1 | inactive
24 | CCCCn1c(=NC(=O)c2ccco2)c(C(=O)OCC)cc2c(=O)n3cccc(C)c3nc21 | inactive
25 | C[C@@H](NC(=O)c1nc[nH]c1C(=O)NCc1ccc(CNC(=O)OC(C)(C)C)cc1)c1ccccc1 | inactive
26 | CCOc1ccccc1CN1CCCC(CNS(=O)(=O)c2ccc(OC)cc2)C1 (centres undefined) | inactive
27 | COc1ccccc1N1CCN(C2CC(=O)N(c3ccccc3)C2=O)CC1 (centres undefined) | inactive
28 | COc1ccc(CCNC(=O)Cn2c(=O)n(-c3cc(F)ccc3F)c(=O)c3sccc32)cc1OC | inactive
29 | CCn1nc(NS(=O)(=O)c2ccccc2)c2cc3cc(C)ccc3nc21 | inactive
30 | Cc1nn(C)c(C)c1S(=O)(=O)N1CCC(C(=O)NC2CCCCCC2)CC1 | inactive
31 | COc1cc(CN2CCNC(=O)C2CC(=O)NCCCC2CCCC2)cc(OC)c1 (centres undefined) | inactive
32 | CCOc1ccccc1N(CC(=O)Nc1ccc(OC)cc1)S(=O)(=O)c1ccccc1 | inactive
33 | O=C(COC(=O)Cn1cnc2ccccc21)NCc1ccc(F)cc1 | inactive
34 | Cc1ccc(Cl)c(N/C=C/C(=O)c2ccccc2)c1 | inactive
35 | CCN1CCCCC(=N/O)/C(=N/O)CCCC1 | inactive
36 | CC(NC(=O)NC1CCCCC1)C(c1cccs1)N1CCN(C)CC1 (centres undefined) | inactive
37 | C[C@@]12C(=O)N(CC3CCCO3)CC(=O)N1[C@H]1c3cc(Cl)ccc3OC[C@@H]1[C@@H]2c1ccccc1 (some centres undefined) | inactive
38 | COCC(=O)N1CCC(n2nccc2NC(=O)c2ccccc2OC)CC1 | inactive
39 | CC1CC(C)(C)Nc2ccc(N=O)cc21 (centres undefined) | inactive
